This note sets out measurements from PubChem BioAssay (EPA / NIEHS).

Several values for one entry are separate records, joined by “and”; a condition that tells them apart may be missing. Equal entries are not always repeated. Results filed as inconclusive are left out. Some structures have more than one record in an assay (separate samples or runs), and their calls can disagree. Activity calls are given as the source filed them. How the source made its calls: active means hit-call score of the fitted dose curve at least 0.9, where 1 is the maximum; inconclusive means response in the unintended direction; inactive means score below 0.9.

The experiment has as its system frog Estrogen Receptor (ER), gene 398734. Kind of experiment: ATG_frER1_XSP2: Attagene TRANS-FACTORIAL Multi-Species (XSP2) HepG2 Assay for frog Estrogen Receptor (ER) (AID 2283821).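 Further: hits raise reporter mRNA above DMSO baseline so potency means agonist or activator.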 The protocol:
ATG_XSP2_multi-species_TRANS is a cell-based, multiplexed assay created by modifying the existing Attagene TRANS-FACTORIAL system to include a panel of nuclear receptors from some or all the following species: human (Homo sapiens), mouse (Mus musculus), frog (Xenopus laevis), zebrafish (Danio rerio), chicken (Gallus gallus), and turtle (Chrysemys picta). The ECOTOX-FACTORIAL format uses HepG2, a human liver cell line, with measurements taken at 24 hours after chemical dosing in a 24-well plate. Xsp2 included 3 nM 6-alpha-fluorotestosterone and 1.5 nM norgestrel to stimulate the androgen receptor.ATG_frER1_XSP2 is one of 29 assay components measured or calculated from the ATG_XSP2_multi-species_TRANS assay. It is designed to make measurements of mRNA induction, a form of inducible reporter, as detected with fluorescence intensity signals by Reverse transcription polymerase chain reaction (RT-PCR) and Capillary electrophoresis technology.The assay endpoint ATG_frER1_XSP2 was analyzed in the positive analysis fitting direction relative to DMSO as the negative control and baseline of activity. Using a type of inducible reporter, measures of mRNA for gain-of-signal activity can be used to understand the reporter gene at the transcription factor-level as they relate to the gene ER. Furthermore, this assay endpoint can be referred to as a primary readout, because this assay has produced multiple assay endpoints where this one serves a reporter gene function. To generalize the intended target to other relatable targets, this assay endpoint is annotated to the nuclear receptor intended target family, where the subfamily is steroidal.
Human liver HepG2 cells are transiently transfected with multiple reporter transcription units (MRTUs) in 6-well plates using FuGene 6 reagent (Roche; 3 ml FuGene/1 mg DNA). The MRTU constructs are regulated by a cis-regulating element (promoter). […] A major difference between the CIS and TRANS system is that in CIS activities of endogenous TFs are measured, whereas the TRANS assay evaluates changes in activities of exogenous, chimeric NR-Gal4 proteins. […] At the end of 24 hour incubation, total RNA was isolated using TriZol reagent (Invitrogen). The isolated RNA is then reverse-transcribed using oligo(dT) primer and Mo-MLV reverse transcriptase (Invitrogen) with DNAse I (Ambion) treatment for 30 min. The one-tenth of the produced cDNA was amplified by PCR using Taq DNA polymerase (Invitrogen) and two reporter sequence-specific primers. The PCR products were fluorescently labeled by primer extension with 6-arboxyfluorescein (6-FAM) 5'-labeled reporter sequence-specific primer (2 min at 95 C, 20 s at 68 C and 10 min at 72 C) and these products were digested with 5U of HpaI (New England Biolabs) for 2h at 37 C. The fragments were purified using Qiaquick PCR columns (Qiagen), analyzed on an ABI 3130xL genetic analyzer (Applied Biosystems) with peak positions identified by using a set of X-rhodamine (ROX)-labeled MapMarker1000 molecular weight standards (BioVentures). The raw capillary electrophoresis data was processed using Attagraph software (Attagene).
Regarding `COP(=O)(OC)O/C(=C\Cl)c1cc(Cl)c(Cl)cc1Cl`, the molecule was called inactive. Regarding `C[C@]12CC[C@H](O)CC1=CC[C@@H]1[C@@H]2CC[C@]2(C)C(=O)CC[C@@H]12`, the AC50 was 3.14 µM (active) and 1.55 µM (active). For the molecule `Clc1ccc(C2(Cn3cncn3)CC(Br)CO2)c(Cl)c1` (stereo unspecified), the AC50 is 9.65 µM (active) and 5.35 µM (active).

Turning to `CC(=O)C=C(C)C`, the molecule was classed as inactive. `CC1(C)CCC(Cc2ccc(Cl)cc2)C1(O)Cn1cncn1` (stereo unspecified): the call was inactive. For the molecule `CC(C)(C)c1cc(O)ccc1O`, the AC50 is 15.6 µM (active). In the case of `O=C1C2(Cl)C3(Cl)C4(Cl)C(Cl)(Cl)C5(Cl)C3(Cl)C1(Cl)C5(Cl)C24Cl` (stereo unspecified), the result was inactive.

With `Oc1ccc(-c2ccccc2)cc1`, the AC50 is 2.17 µM (active) and 811 nM (active). Take `O=S(=O)(c1ccc(Cl)cc1)c1ccc(Cl)cc1`: the AC50 is 26.4 µM (active) and the molecule was called inactive. Turning to `Oc1c(I)cc(I)cc1I`, the outcome was inactive. Turning to `C[C@H]1CCCC(=O)CCC/C=C/c2cc(O)cc(O)c2C(=O)O1`, the AC50 is 7.04 nM (active) and 6.82 nM (active). With `C[C@]12CCC(=O)C[C@@H]1CC[C@@H]1[C@@H]2CC[C@]2(C)[C@@H](O)CC[C@@H]12`, the outcome was inactive. Take `CC(C)(C)CC(C)(C)c1ccc(O)cc1`: the AC50 was 3.4 µM (active). In the case of `CC12CC1(C)C(=O)N(c1cc(Cl)cc(Cl)c1)C2=O` (stereo unspecified), the outcome was inactive. `CC(C)C1CCC(Cc2ccc(Cl)cc2)C1(O)Cn1cncn1` (stereo unspecified): the outcome was inactive.

In general, AC50 refers to the midpoint of the concentration-response curve, whichever way the signal moves.
